In PubChem BioAssay (NCI):
“And” between values parts separate entries of the source, which are not always exact repeats. Equal entries are not always repeated. This is part of a sample that, as a whole, favours compounds with a hit. Of some 79,000 tested, about 15% had one in any assay. Some compounds were tested as several samples or in several runs, with calls that do not always agree. The source made the active and inactive calls. No stated cut-off is given here; in the data, active means growth inhibition above about 70%; inactive means the rest. Where a SMILES comes first, the peptide text is derived from it.

Assays:
[1] = NCI Yeast Anticancer Drug Screen. Data for the rad50 strain (AID 155);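 further: 0% = growth of vehicle-only cultures of the same strain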; conditions: S. cerevisiae rad50 strain growth inhibition, stronger effect = higher value
Procedure, shortened: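 Inhibition values express reduced yeast growth in compound-treated cultures relative to vehicle-treated controls.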

[2] = NCI Yeast Anticancer Drug Screen. Data for the mec2-1 strain (AID 157); conditions: S. cerevisiae mec2-1 strain, stronger effect = higher value
Procedure, shortened: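 Each compound was tested on mec2-1 yeast, a strain altered in DNA damage repair or cell cycle control. Growth inhibition is reported relative to vehicle.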

[3] = NCI Yeast Anticancer Drug Screen. Data for the sgs1 mgt1 strain (AID 161);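 further: 0% = growth of cultures given vehicle only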; conditions: S. cerevisiae sgs1 mgt1 strain, stronger effect = higher value
Procedure, shortened: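 Mutant yeast exposed to compound; growth scored against vehicle-only wells.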

[4] = NCI Yeast Anticancer Drug Screen. Data for the cln2 rad14 strain (AID 165);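 further: 0% = growth equal to vehicle treated cultures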; conditions: S. cerevisiae cln2 rad14 strain, stronger effect = higher value
Procedure, shortened: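 Test compounds were added to cln2 rad14 yeast cultures; inhibition of growth was then determined by comparison with vehicle treatment.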

[5] = NCI Yeast Anticancer Drug Screen. Data for the bub3 strain (AID 167); conditions: S. cerevisiae bub3 mutant strain, stronger effect = higher value
Procedure, shortened: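 Steps: expose the mutant yeast strain to compound; grow alongside vehicle-treated cultures; measure growth; express inhibition against the vehicle cultures.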

[6] = NCI Yeast Anticancer Drug Screen. Data for the mlh1 rad18 strain (AID 175); conditions: S. cerevisiae mlh1 rad18 strain growth inhibition, stronger effect = higher value
Procedure, shortened: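 Inhibition values reflect reduced growth of mutant yeast versus vehicle-treated controls following compound exposure; the mutations affect DNA damage repair.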

[7] = at 5.0 µM (retest, dose inferred, filed as 0.5)
[8] = at 50.0 µM (retest, dose inferred, filed as 5.0)

Measured: growth inhibition

CC(C)C(NC(=O)C(N)CCC(=O)O)C(=O)O (stereo not drawn) (H-Glu-Val-OH; configuration not given here)
inactive: [1]; [7] -3% | [1]; [8] 2% | [1]; at 50.0 µM 15.7% | [2]; [7] -1% | [2]; [8] 5% | [2]; at 50.0 µM 2.15% | [3]; [7] 0% | [3]; [8] 1% | [3]; at 50.0 µM -9.35% | [4]; [7] 5% | [4]; [8] 7% | [4]; at 50.0 µM 45% | [5]; [7] -1% | [5]; [8] 0% | [5]; at 50.0 µM -8.25% | [6]; [7] -3% | [6]; [8] 4% | [6]; at 50.0 µM 9.95%

CC(C)(c1ccc(O)cc1)c1ccc(O)cc1
59% (inactive) and 83% (active): [1]; [8]
active: [6]; at 50.0 µM 76.6% and 87.7%
inactive: [1]; [7] 5% | [2]; [7] 10% and 3% | [2]; [8] 34% and 51% | [3]; [7] -3% and 4% | [4]; [7] 9% and 16% | [5]; [7] 30% and 5% | [5]; [8] 45% and 64% | [6]; [7] 6% and 4% | [6]; [8] 64% and 68%
78.1% (active) and 64.6% (inactive): [3]; at 50.0 µM
69.5% (inactive) and 77.6% (active): [1]; at 50.0 µM
39% (inactive) and 78% (active): [4]; [8]
50.4% (inactive) and 71.2% (active): [4]; at 50.0 µM
75% (active) and 51% (inactive): [3]; [8]
58.6% (inactive) and 81.8% (active): [2]; at 50.0 µM
59.7% (inactive) and 81.1% (active): [5]; at 50.0 µM

O=C1NS(=O)(=O)c2ccccc21
inactive: [1]; [7] -9% | [1]; [8] -81% | [1]; at 50.0 µM 23.3% and 33% | [2]; [7] -30% | [2]; [8] -32% | [2]; at 50.0 µM 13.6% and -8.5% | [3]; [7] -11% | [3]; [8] -43% | [3]; at 50.0 µM -12.1% and 24.2% | [4]; [7] -2% | [4]; [8] -17% | [4]; at 50.0 µM 47.5% and 29.4% | [5]; [7] -29% | [5]; [8] -122% | [5]; at 50.0 µM 30.9% and 50.3% | [6]; [7] -6% | [6]; [8] -43% | [6]; at 50.0 µM -19.4% and 20.9%

O=C1c2cccc(O)c2C(=O)c2cccc(O)c21
inactive: [1]; [7] 6% | [1]; [8] 17% | [1]; at 50.0 µM 20.7% and 33.4% | [2]; [7] 9% | [2]; [8] 17% | [2]; at 50.0 µM 12.1% and 22.7% | [3]; [7] 0% | [3]; [8] 7% | [4]; [7] 4% | [4]; [8] 24% | [4]; at 50.0 µM 12.4% and -23.5% | [5]; [7] 4% | [5]; [8] 1% | [5]; at 50.0 µM 6% and 30.1% | [6]; [7] 7% | [6]; [8] 39%
6.5% (inactive) and 76.8% (active): [6]; at 50.0 µM
18.1% (inactive) and 82.8% (active): [3]; at 50.0 µM

O=C(c1ccc(Cl)cc1)C(O)c1ccc(Cl)cc1 (centres undefined)
27% (inactive) and 74% (active): [1]; [8]
active: [3]; [8] 79% and 82%
inactive: [1]; [7] -2% and 10% | [1]; at 50.0 µM 34.2% | [2]; [7] -9% and -3% | [2]; [8] 14% and 35% | [2]; at 50.0 µM 12.4% | [3]; [7] -2% and 4% | [3]; at 50.0 µM 55.1% | [4]; [7] -8% and 7% | [4]; [8] 67% and 28% | [4]; at 50.0 µM 36% | [5]; [7] -10% and -1% | [5]; [8] 20% and 45% | [5]; at 50.0 µM 65.8% | [6]; [7] -6% and -12% | [6]; [8] 53% and 49% | [6]; at 50.0 µM 62.3%

CCOC(=O)C1=C(C(=O)c2ccc(C)cc2)C(c2cccc([N+](=O)[O-])c2)C(C(=O)c2ccc(C)cc2)=C(C(=O)OCC)N1
active: [2]; at 50.0 µM 78% | [5]; at 50.0 µM 76.2% | [6]; at 50.0 µM 78.9%
inactive: [1]; [7] 4% | [1]; [8] 55% | [1]; at 50.0 µM 60.6% | [2]; [7] 3% | [2]; [8] 69% | [3]; [7] 8% | [3]; [8] 47% | [3]; at 50.0 µM 61.1% | [4]; [7] -3% | [4]; [8] 2% | [4]; at 50.0 µM 19.3% | [5]; [7] 2% | [5]; [8] 61% | [6]; [7] 0% | [6]; [8] -17%

CCn1c(-c2c(Cl)cc(O)cc2Cl)cc2c(Cl)cc(O)cc21
inactive: [1]; [7] 64% | [3]; [7] 17% | [4]; [7] 13% | [5]; [7] 11% | [6]; [7] 22%
active: [1]; [8] 99% | [1]; at 50.0 µM 98.1% | [2]; [7] 97% | [2]; [8] 99% | [2]; at 50.0 µM 99% | [3]; [8] 98% | [3]; at 50.0 µM 98.5% | [4]; [8] 98% | [4]; at 50.0 µM 98.5% | [5]; [8] 96% | [5]; at 50.0 µM 98% | [6]; [8] 94% | [6]; at 50.0 µM 98.6%

NNc1c2ccccc2nc2ccccc12
-10% (inactive) and 94% (active): [3]; at 50.0 µM
active: [1]; [8] 79% | [6]; [8] 86%
-19.1% (inactive) and 92.5% (active): [4]; at 50.0 µM
8.4% (inactive) and 96.8% (active): [6]; at 50.0 µM
-21.5% (inactive) and 93.5% (active): [5]; at 50.0 µM
inactive: [1]; [7] 9% | [2]; [7] 6% | [2]; [8] 43% | [3]; [7] 1% | [3]; [8] 47% | [4]; [7] 4% | [4]; [8] 38% | [5]; [7] -5% | [5]; [8] 48% | [6]; [7] 2%
18.4% (inactive) and 85.8% (active): [2]; at 50.0 µM
21.1% (inactive) and 95.8% (active): [1]; at 50.0 µM
